About 83,000 compounds went through this panel and 20% of them were active in at least one assay; those are over-represented in the sample as a whole.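 Method: cells in 96-well plates; compound added at one concentration; 48 h incubation; percent growth measured; values under 10 scored active.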 Active and inactive are the calls of the source.

This note sets out measurements from PubChem BioAssay (NCI).

The assay relates to NCI-H322M lung. Put plainly: NCI-60 one-dose screen, 48 h (100 = growth as untreated, 0 = no growth, -100 = all killed). As to conditions: 10 µM unless noted. As for the experimental part:
Growth inhibition of the NCI-H322M human Non-Small Cell Lung tumor cell line is measured as a screen for anti-cancer activity. Cells are grown in 96 well plates and exposed to the test compound for 48 hours. Compounds are tested at a single concentration, which is 10^-5 M for most compounds. The reported endpoint is percent growth (GI% or GIPRCNT), where numbers from 0 - 100% represent growth inhibition, and numbers from -100% - 0 represent cell death. For example, a value of 40 represents 60% growth inhibition. A value of 0 means no net growth occurred over the course of the experiment. A value of -40 indicates 40% of cells at the beginning of the experiment died by the end of the experiment. A value of -100 means all cells are dead at the end of the experiment.
NCI-60 Human Tumor Cell Lines Screen was performed using the standard one-dose NCI protocol, which is described in more detail at https://dtp.cancer.gov/discovery_development/nci-60/default.htm.
Compounds with GIPRCNT values below 10 were considered active. Activity score was based on GIPRCNT using the following formula: […]
Score is 0 for GIPRCNT values of 100 or above, 50 for GIPRCNT values of 0, and 100 for GIPRCNT values of -100.
As to `COC1=CC(c2ccc[nH]2)=N/C1=C\c1[nH]c(C)c(C(=O)OC(C)C)c1C`, the growth was -28.2% (active). Turning to `Cc1c(O)cc(-c2cnc(Nc3ccccc3)s2)c(O)c1C`, the growth was 96.6% (inactive).

`C=C(C)[C@@H]1CC[C@]2(CO)CC[C@]3(C)[C@H](CC[C@@H]4[C@@]5(C)CC[C@H](NCO)C(C)(C)[C@@H]5CC[C@]43C)[C@@H]12`: the growth is -83.7% (active). For `CCC(=O)Oc1ccc(-c2ccccc2)cc1Br` the value was 111% (inactive). For `COc1ccc(\C=N/N=C(N)/C(N)=N\N=C/c2ccc(OC)cc2)cc1` the value was 123% (inactive); for `CN(C)Cc1ccc(O)c(C(=O)O)c1`, 109% (inactive); for `O=C(OC(CO)C(=O)NC12CC3CC(CC(C3)C1)C2)c1ccc(Cl)cc1` (stereo not given), 102% (inactive). The same measure for `O=c1c2cccc3c(N4CCCC4)ccc(c32)c2nc3ccccc3n12`: 95.1% (inactive).

Consider `CCOC(=O)C1=C(N)Oc2c(sc3c(F)cccc23)C1c1ccc(O)cc1` (stereo not given), for which the growth was 67.5% (inactive). As for `Nc1nc(-c2ccc(Cl)cc2)nc2c1sc(=S)n2-c1ccccc1`, the growth was 45.7% (inactive). Turning to `N#Cc1ccc(O)c(C2=NCC(c3ccccc3)O2)c1` (stereo not given), the growth is 55.9% (inactive). For `O=C(NCCCl)Nc1ncccc1OCc1ccccc1` the value was 92.4% (inactive). The same measure for `NS(=O)(=O)c1ccccc1NC(=O)Nc1nc2ccccc2s1`: 98% (inactive); for `C#CCOc1cccc(Nc2ncnc3cc(NC(=O)C=C)ccc23)c1`: 50.3% (inactive); for `O=C(CN1C(=O)NC2NC(=O)NC21)N/N=C/c1ccccc1[N+](=O)[O-]` (stereo not given): 106% (inactive).

With `CC(=O)c1c(C)nc(SCC(=O)Nc2cccc(O)c2)n1-c1ccc(Cl)cc1`, the growth is 91.2% (inactive). For the molecule `CCOC(=O)C(=O)C(C(=O)OCC)c1ccccc1` (stereo not given), the growth is 110% (inactive). For the molecule `COc1ccc2c(c1OC)CO[C@@H]2[C@H]1c2c(cc3c(c2OC)OCO3)CCN1S(=O)(=O)c1cn(C)cn1`, the growth was 48% (inactive). On to `CCOC(=O)C1=C(c2ccccc2)N=C2SC=C(c3ccc(Cl)cc3)N2C1c1ccc(Cl)cc1` (stereo not given), for which the growth is 88.5% (inactive). For `CCCc1c(OC(=O)c2ccccc2)nc2[nH]c(=O)sc2c1C` the value was 101% (inactive); for `O=C(O)CCN1C(=O)/C(=C/C(Cl)=C/c2ccccc2)SC1=S`, 61% (inactive). Take `Clc1ccc2c(NC3CCC(N4CCOCC4)CC3)ccnc2c1` (stereo not given): the growth was 101% (inactive). As for `CCOC(=O)c1csc(NC(=O)COc2ccc(/C=C3\Oc4ccccc4C3=O)cc2)n1`, the growth is 95.4% (inactive). For `CCOC(=O)c1c(C(=O)c2cn(C)c3ccc(Br)cc23)c(-c2cn(C)c3ccc(Br)cc23)n(NC(=O)OC(C)(C)C)c1C`, the growth was 89.5% [100 µM] (inactive).

Take `CCCCCOC(=O)c1c(C)[nH]c(/C=C2\N=C(c3ccc[nH]3)C=C2OC)c1C`: the growth is -17.8% (active). For `O=C1NC(=C(Cl)Cl)/C(=N\S(=O)(=O)NCc2ccccc2)N1`, the growth is 99.3% (inactive).

As for `CCOC(=O)c1nn(-c2ccc(S(N)(=O)=O)cc2)c2nc(C)cc(=O)n12`, the growth was 102% (inactive). As to `Cn1cc(C(=O)c2nc(-c3c[nH]c4ccccc34)no2)c2cc(F)ccc21`, the growth was 62.3% (inactive). As for `CCCCNC(=O)Oc1ccc(/C(=C(/C)Cc2ccc(OC)cc2)c2ccc(OCCN(CC)CC)cc2)cc1`, the growth is 84.9% (inactive).

`Cc1cccc(CNc2c3ccccc3nc3ccccc23)c1`: the growth was 40.3% (inactive). Take `COc1ccc(C(=O)Nc2cccc(-c3cc(=O)c4c(OC)c(OC)c(OC)cc4o3)c2)cc1`: the growth was 55.1% (inactive). In the case of `O=S(=O)(Nc1ccc(F)cc1F)c1ccc(-c2cnc(C3CC3)o2)cc1`, the growth is 47.4% (inactive). Take `CCCn1cc2c(=O)nc3sc(Cc4ccccc4)c(C)n3c2n1`: the growth is 98.5% (inactive). In the case of `CCOc1nc(-c2ccccc2)cc2c(O)c(C(=O)N/N=C/c3ccccc3)[nH]c(=O)c12`, the growth is 128% (inactive). Regarding `CC(C)=CCCC(C)c1ccc(C)c2c1OCN(CCCCCO)C2` (stereo not given), the growth is 102% (inactive).

Take `COc1cc(-c2nccc3[nH]c(-c4ccc5cc[nH]c5c4)nc23)cc(OC)c1OC`: the growth is 45% (inactive). On to `Nc1nc2ccccc2c2c1S(=O)(=O)c1ccc(Cl)cc1C2=O`, for which the growth was 63% (inactive). As for `COc1cc2ncnc(Nc3ccc(S(=O)(=O)Nc4cc(C)on4)cc3)c2cc1OCCCN1CCN(c2ccc(F)cc2)CC1`, the growth was 99.6% (inactive). The same measure for `Cc1cc(S(=O)(=O)/N=C(\N)n2nc(C)c(C)c2C)c(SCc2ccccc2)cc1Cl`: 86.2% (inactive); for `O=c1[nH]c(-c2ccccc2)nc2sc3cc(O)ccc3c12`: 81.2% (inactive).
